# About 13,000 (27%) of roughly 48,000 compounds showed an effect of 50% or more. This is one part of the list.
# Test system: Wolbachia pipientis
# Test: Anti-Wolbachia Cell-Based Screen
# Type: functional
# Set-up: scale not given: in the data most compounds retested in dose-response had high values
# Conditions: 5 µM
row,Structure (SMILES),Percent Effect
1,O=C1CC2(CCN(c3nncs3)C2)CN1c1ccccc1 (stereo unspecified),7.339%
2,CC1CCN(S(=O)(=O)N2CCc3sccc3C2)CC1,3.018%
3,Cc1nccn1CC1CCCN1S(=O)(=O)Cc1ccccc1 (stereo unspecified),-11.24%
4,CSCCC(O)C(=O)N1CCCN(Cc2cccnc2)CC1 (stereo unspecified),-2.174%
5,CN(C)Cc1cc(C2CCN(C(=O)C3CCCNC3)CC2)nn1C.Cl (stereo unspecified),84.37%
6,Cc1noc(C)c1-c1cccc(CC2CCN(C(=O)c3cscn3)C2)n1 (stereo unspecified),131.4%
7,COc1cc(S(=O)(=O)N2CCCc3ccccc32)cc(C(=O)O)c1OC,4.14%
8,O=S(=O)(Cc1c(F)cccc1Cl)NCCCN1CCCCCC1,1.36%
9,CC1(C)CC(=O)N(CC(=O)Nc2ccon2)c2ccccc21,100.4%
10,CN(Cc1cc(Cl)c2c(c1)OCO2)Cc1cscn1,1.61%
11,O=C(c1ccc2ccccc2c1)C1CCCN(C(=O)Cn2cnnn2)C1 (stereo unspecified),-17.21%
12,CCC(=O)NC1CCCN(Cc2ccc(-n3ccnc3)cc2)C1 (stereo unspecified),12%
13,O=C(O)c1nnn(Cc2cccc(C(F)(F)F)c2)c1-c1ccccn1,11.55%
14,O=C(C1CC1)N1CCc2[nH]cnc2C12CCN(C1CCOCC1)CC2,-3.543%
15,CNC(=O)c1cccnc1NCc1ccc(-n2cccn2)cc1,-16.78%
16,CN(Cc1ccncc1)C1CC2(CCN(c3ncc(F)cn3)CC2)C1.O=C(O)C(F)(F)F.O=C(O)C(F)(F)F,-2.894%
17,Cc1ccc(NC2CCN(C(=O)Cc3ccc(C)s3)CC2)nn1,88.11%
18,COc1cccc(C(=O)NCC(O)c2cccs2)c1 (stereo unspecified),-0.6339%
19,CC(C)c1nccn1C1CCCN(C(=O)c2ccc3[nH]nnc3c2)C1 (stereo unspecified),-9.073%
20,Cc1nc(CCCNC(=O)C2CC(=O)N(C(C)(C)C)C2)sc1C (stereo unspecified),-4.767%
21,CCc1ccc(OCC(O)CN2CCN(S(C)(=O)=O)CC2)cc1 (stereo unspecified),13.83%
22,N#Cc1nccnc1N1CCC(C(O)c2cccs2)CC1 (stereo unspecified),6.256%

row,Structure (SMILES),Percent Effect
1,COCCN1CCN(Cc2c(C)noc2C)Cc2cccnc21.O=C(O)C(F)(F)F.O=C(O)C(F)(F)F,-0.8432%
2,Cc1nc([C@@H]2C[C@@H]3CCN(C(=O)Cc4ccsc4)C[C@H]3O2)no1,-14.45%
3,CNc1nc(CNC(=O)Nc2ccccc2-c2noc(C)n2)cs1,2.213%
4,COCC1c2nnn(CC3CC3)c2CCN1C(=O)CS(C)(=O)=O (stereo unspecified),-0.612%
5,CC(NC(=O)C1=NN(C)C(=O)CC1)c1ccc(F)cc1F (stereo unspecified),-12.15%
6,C[S+]([O-])CCNC(=O)Nc1cc(F)ccc1-n1cccn1 (stereo unspecified),-7.044%
7,CCC(=O)N1CCC(n2cc(C(C)(C)O)nn2)CC1,-6.105%
8,CC(NC(=O)c1cccc(CN2CCN(C)CC2)c1)c1ccccn1 (stereo unspecified),-0.367%
9,CCN(CC)C(=O)c1ccc(Cl)c(NC(=O)c2cnc(C)cn2)c1,101.4%
10,CCC(=O)N1CCC2(CC1)CN(C(C)=O)c1ccc(C)cc12,1.312%
11,O=C(CC1CC1)N1C[C@@H]2CCN(c3cccnc3)C[C@@H]2C1.O=C(O)C(F)(F)F,87.47%
12,O=C(O)C(F)(F)F.c1cnc(N2CCO[C@H]3[C@H](OCCN4CCCC4)CC[C@@H]32)nc1,-8.905%
13,Cc1noc(C)c1CNC(C(=O)N1CCOCC1)C(C)C (stereo unspecified),6.768%
14,COCCC(=O)N(C)CCC1=CCN(C)CC1,102.2%
15,CN(C)S(=O)(=O)N1CCC(c2c(C(N)=O)sc3ccccc23)C1 (stereo unspecified),94.67%
16,CC(NC(=O)NCCNc1cccc(F)c1C#N)c1nccs1 (stereo unspecified),-8.965%
17,COCc1nc(C(=O)N(Cc2ccccc2)CC(C)C(=O)O)cs1 (stereo unspecified),6.809%
18,Cn1cncc1C(=O)N1CCOC2(COCCN(CC3CC3)C2)C1.O=C(O)C(F)(F)F (stereo unspecified),104.1%
19,COCCO[C@H]1CCN(Cc2ccsc2)[C@H]1Cc1cccnc1.O=C(O)C(F)(F)F.O=C(O)C(F)(F)F,103.2%
20,Cc1ncc(CN(C)C2CCCN(c3cccnn3)C2)s1 (stereo unspecified),87.88%
21,COCCN1CCOCC2(CCN(c3cnccn3)CC2)C1.O=C(O)C(F)(F)F,-15.76%
22,O=C(Cc1ccc2c(c1)CCO2)N1CCCC1c1noc(C2CC2)n1 (stereo unspecified),96.74%

row,Structure (SMILES),Percent Effect
1,Cc1cccnc1C(Nc1nccc(C2CCCC2)n1)C1CC1 (stereo unspecified),-13.6%
2,CCCNC(=O)C(C)Oc1ccccc1 (stereo unspecified),7.787%
3,Cc1nc(C(C)C)ncc1C(=O)N1CCC(c2ccccc2C(=O)O)C1 (stereo unspecified),-21.75%
4,CCOc1cc(CNC(C)c2sccc2C)ccn1 (stereo unspecified),3.225%
5,CC(=O)c1ccc(S(=O)(=O)N2CCOC(Cn3ccnc3)C2)cc1 (stereo unspecified),80.08%
6,CS(=O)(=O)CCSCc1ccc(Br)c(F)c1,-8.514%
7,COc1ccc(CN(C)[C@@H]2CN(C(=O)c3cccs3)C[C@H]2O)cc1,-2.392%
8,O=C1[C@H]2CC[C@H](CN(Cc3ccccc3OC(F)F)C2)N1CC1CC1,-16.02%
9,O=C1CO[C@H]2CN(Cc3ccc(F)c(F)c3)C[C@H]2N1,-16.97%
10,O=C(NCc1cccc(F)c1)N1CCC2(CC(=O)N(c3ccsc3)C2)C1 (stereo unspecified),6.273%
11,COCCNC(=O)c1cc2c(s1)CCN2C(=O)c1ccccc1,3.263%
12,COc1cc(CNc2cnn(C(C)(C)C)c(=O)c2Cl)ccn1,-46.44%
13,CCNC(=O)CN1CCC(c2cc(OC)cc(OC)c2)C1 (stereo unspecified),-11.46%
14,CCCS(=O)(=O)N1C[C@@H](Oc2ccccn2)[C@H]2OCCC[C@H]21.O=C(O)C(F)(F)F,4.768%
15,CC(C)(Oc1ccc(C(N)=O)cc1)C(=O)N(CCC#N)CC1CCCO1 (stereo unspecified),108.9%
16,CN(CC1(O)CCCN(CCC2CCCCC2)C1=O)C1CCOCC1 (stereo unspecified),-1.971%
17,O=c1[nH]nc2nc(N3CCSCC3)ccn12,-3.985%
18,CC(C)(O)CCc1cccc(C(=O)N[C@H](C(N)=O)c2ccccc2)c1,-7.223%
19,CCc1nc(CN2CCCC(NCc3nnc(C4CC4)n3C)C2)no1 (stereo unspecified),109.6%
20,O=C1CC(c2ccc(C(=O)O)cc2)c2ncn(-c3ccc(Cl)cc3)c2N1 (stereo unspecified),-3.148%
21,Cc1ccc(CC(=O)NCC(Cc2ccc(F)cc2)C(N)=O)cn1 (stereo unspecified),110.1%
22,COc1cccc(F)c1C(=O)N1C[C@@H](CN(C)CCO)[C@@H](CO)C1,0.09463%
